According to the supplement of paper PMC11732987, “Enantioselective OTUD7B fragment discovery through chemoproteomics screening and high-throughput optimisation” (Communications Chemistry, 2025):

Key:
Experiment in all cases: log2 ratio of Biotin-Ahx-Ub-VS probe labelling (fragment/DMSO); higher = less target engagement (more negative = stronger competition), active = hit call of the paper (q ≤ 0.05, log2 ratio ≤ -1)
Conditions in all cases: compound concentration: 200 uM; treatment time: 3 h
USP34 = USP34 (UniProt Q70CQ2)
USP34, sequence (Q70CQ2 whole entry, the tested form may be a part): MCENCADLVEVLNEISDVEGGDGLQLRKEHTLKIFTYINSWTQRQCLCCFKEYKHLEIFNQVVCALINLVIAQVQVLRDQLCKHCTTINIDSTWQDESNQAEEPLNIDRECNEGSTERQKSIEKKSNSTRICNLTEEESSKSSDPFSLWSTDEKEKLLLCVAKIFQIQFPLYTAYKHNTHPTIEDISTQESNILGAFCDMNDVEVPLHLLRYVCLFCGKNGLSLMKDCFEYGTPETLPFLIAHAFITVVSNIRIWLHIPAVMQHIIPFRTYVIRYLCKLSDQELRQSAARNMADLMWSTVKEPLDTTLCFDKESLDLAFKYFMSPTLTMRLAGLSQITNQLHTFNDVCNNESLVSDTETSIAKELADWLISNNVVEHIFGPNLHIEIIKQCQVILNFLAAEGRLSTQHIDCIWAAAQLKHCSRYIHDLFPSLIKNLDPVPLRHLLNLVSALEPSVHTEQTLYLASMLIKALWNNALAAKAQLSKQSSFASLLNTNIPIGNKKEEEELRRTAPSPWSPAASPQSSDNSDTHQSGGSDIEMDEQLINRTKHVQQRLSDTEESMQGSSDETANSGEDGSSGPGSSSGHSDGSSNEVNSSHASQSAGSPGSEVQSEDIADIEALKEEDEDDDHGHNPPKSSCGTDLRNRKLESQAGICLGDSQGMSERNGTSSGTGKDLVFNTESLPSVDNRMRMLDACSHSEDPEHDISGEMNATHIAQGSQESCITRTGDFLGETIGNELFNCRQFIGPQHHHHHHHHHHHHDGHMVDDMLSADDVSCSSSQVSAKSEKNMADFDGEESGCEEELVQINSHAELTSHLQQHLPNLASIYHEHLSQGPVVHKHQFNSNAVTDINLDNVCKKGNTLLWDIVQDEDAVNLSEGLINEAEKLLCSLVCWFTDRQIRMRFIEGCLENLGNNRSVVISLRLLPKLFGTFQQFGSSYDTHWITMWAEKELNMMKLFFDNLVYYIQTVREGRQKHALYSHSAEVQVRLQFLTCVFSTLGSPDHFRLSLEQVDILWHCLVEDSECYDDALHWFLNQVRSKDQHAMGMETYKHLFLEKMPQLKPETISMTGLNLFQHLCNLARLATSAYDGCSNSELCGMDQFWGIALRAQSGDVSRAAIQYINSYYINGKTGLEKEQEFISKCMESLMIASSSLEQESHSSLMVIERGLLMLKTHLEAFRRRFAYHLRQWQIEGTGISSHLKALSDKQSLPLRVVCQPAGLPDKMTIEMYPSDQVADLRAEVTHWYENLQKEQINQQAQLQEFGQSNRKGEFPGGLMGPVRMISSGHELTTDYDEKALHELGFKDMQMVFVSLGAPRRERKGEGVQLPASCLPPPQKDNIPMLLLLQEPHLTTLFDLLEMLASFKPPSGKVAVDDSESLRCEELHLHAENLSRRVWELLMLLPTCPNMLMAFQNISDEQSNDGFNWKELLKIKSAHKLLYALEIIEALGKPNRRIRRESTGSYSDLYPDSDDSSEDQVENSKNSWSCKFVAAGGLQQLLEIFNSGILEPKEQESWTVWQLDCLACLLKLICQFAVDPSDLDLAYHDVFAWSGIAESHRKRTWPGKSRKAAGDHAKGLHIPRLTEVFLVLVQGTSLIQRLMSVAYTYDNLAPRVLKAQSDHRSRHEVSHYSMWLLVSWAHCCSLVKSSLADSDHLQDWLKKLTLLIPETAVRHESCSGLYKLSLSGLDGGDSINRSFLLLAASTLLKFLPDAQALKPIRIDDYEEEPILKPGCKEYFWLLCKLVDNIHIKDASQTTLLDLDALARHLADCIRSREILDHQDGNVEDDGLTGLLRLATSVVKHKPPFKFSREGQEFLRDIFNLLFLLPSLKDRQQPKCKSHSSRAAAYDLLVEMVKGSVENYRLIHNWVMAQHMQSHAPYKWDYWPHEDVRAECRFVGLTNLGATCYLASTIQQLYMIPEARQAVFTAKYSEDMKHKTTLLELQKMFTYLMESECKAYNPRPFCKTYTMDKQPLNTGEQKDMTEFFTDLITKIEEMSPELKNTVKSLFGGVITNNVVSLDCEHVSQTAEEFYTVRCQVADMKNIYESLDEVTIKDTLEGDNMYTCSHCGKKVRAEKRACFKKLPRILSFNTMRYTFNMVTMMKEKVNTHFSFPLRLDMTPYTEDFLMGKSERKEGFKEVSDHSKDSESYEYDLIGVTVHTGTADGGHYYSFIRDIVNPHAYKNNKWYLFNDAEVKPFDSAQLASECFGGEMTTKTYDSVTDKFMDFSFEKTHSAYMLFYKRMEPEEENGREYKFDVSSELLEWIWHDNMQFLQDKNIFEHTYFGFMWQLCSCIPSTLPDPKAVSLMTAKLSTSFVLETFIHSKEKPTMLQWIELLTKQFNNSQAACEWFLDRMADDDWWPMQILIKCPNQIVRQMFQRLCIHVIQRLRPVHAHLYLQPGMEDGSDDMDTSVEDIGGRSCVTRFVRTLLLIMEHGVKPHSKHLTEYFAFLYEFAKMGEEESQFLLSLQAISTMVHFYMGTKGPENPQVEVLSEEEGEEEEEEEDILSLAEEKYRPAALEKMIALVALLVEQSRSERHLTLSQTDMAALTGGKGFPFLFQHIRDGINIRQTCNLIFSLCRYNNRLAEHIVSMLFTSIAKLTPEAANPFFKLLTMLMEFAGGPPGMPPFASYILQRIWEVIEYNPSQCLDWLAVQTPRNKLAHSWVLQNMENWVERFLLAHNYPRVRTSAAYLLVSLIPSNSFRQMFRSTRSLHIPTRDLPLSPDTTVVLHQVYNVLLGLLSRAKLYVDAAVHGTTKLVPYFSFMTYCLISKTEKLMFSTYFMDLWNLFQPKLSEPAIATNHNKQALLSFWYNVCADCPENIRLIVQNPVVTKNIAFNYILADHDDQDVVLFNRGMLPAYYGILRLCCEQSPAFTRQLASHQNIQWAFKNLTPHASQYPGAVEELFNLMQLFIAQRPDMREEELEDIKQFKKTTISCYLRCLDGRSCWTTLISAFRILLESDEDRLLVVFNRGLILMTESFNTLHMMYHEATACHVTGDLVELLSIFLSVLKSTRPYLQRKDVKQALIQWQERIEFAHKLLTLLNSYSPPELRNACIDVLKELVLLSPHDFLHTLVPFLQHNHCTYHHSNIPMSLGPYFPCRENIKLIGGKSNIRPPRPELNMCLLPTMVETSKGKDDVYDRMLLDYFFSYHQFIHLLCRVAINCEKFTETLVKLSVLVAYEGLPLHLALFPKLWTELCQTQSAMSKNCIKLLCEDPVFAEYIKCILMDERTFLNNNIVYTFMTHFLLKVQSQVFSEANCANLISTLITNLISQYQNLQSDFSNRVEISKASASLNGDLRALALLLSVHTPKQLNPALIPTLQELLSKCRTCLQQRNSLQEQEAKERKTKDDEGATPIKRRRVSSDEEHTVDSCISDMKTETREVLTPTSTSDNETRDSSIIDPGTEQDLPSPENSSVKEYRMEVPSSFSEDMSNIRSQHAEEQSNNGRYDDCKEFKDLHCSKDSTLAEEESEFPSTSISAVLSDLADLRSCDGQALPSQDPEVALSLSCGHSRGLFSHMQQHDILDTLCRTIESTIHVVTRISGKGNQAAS
In short: (§1)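 HEK293T lysate, 495 µg per sample in Tris/CHAPS/IGEPAL buffer with protease inhibitors, was treated in triplicate with fragment at 200 µM or vehicle for 3 h and then with Biotin-Ahx-Ub-VS at 0.5 µM final for 1 h. Labelled DUBs were NeutrAvidin-enriched, digested with LysC and trypsin, and run by diaPASEF LC-MS/MS. Spectronaut label-free quantities were global-median-normalised, and values are average log2 fragment/vehicle ratios by unpaired t-test on proteins with ≥2 unique peptides.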

USP36 = target: T1, USP36 (UniProt Q9P275)
T1 sequence (whole entry): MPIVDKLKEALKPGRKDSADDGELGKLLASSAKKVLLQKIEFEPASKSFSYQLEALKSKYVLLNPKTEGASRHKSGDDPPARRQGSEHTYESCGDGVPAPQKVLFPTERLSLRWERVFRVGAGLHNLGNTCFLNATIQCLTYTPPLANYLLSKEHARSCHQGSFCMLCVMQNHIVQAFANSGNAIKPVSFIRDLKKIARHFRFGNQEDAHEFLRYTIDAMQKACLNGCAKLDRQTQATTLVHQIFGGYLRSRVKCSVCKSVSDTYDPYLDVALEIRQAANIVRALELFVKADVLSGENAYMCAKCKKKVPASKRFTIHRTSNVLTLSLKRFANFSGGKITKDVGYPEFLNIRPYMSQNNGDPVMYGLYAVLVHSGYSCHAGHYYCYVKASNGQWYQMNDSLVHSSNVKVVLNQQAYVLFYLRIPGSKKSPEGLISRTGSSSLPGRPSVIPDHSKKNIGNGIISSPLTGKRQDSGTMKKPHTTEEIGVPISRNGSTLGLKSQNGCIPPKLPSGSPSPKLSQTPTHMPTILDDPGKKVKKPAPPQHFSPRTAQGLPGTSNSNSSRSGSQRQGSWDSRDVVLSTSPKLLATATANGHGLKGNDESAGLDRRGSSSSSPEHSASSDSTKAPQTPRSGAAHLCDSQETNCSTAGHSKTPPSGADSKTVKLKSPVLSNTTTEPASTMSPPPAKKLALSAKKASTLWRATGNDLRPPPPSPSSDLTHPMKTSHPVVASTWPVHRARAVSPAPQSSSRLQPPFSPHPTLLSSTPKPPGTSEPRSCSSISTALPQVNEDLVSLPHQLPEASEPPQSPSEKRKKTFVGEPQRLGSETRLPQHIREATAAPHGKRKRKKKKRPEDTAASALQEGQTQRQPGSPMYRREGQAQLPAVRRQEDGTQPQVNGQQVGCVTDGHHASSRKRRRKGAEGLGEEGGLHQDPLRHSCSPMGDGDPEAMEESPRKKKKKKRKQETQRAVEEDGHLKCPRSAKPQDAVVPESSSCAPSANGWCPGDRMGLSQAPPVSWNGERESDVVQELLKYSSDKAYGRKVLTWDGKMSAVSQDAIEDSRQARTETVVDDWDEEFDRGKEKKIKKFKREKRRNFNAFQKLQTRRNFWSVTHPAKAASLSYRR
In short: as §1

USP38 = target: T2, USP38 (UniProt Q8NB14)
T2 sequence (whole entry): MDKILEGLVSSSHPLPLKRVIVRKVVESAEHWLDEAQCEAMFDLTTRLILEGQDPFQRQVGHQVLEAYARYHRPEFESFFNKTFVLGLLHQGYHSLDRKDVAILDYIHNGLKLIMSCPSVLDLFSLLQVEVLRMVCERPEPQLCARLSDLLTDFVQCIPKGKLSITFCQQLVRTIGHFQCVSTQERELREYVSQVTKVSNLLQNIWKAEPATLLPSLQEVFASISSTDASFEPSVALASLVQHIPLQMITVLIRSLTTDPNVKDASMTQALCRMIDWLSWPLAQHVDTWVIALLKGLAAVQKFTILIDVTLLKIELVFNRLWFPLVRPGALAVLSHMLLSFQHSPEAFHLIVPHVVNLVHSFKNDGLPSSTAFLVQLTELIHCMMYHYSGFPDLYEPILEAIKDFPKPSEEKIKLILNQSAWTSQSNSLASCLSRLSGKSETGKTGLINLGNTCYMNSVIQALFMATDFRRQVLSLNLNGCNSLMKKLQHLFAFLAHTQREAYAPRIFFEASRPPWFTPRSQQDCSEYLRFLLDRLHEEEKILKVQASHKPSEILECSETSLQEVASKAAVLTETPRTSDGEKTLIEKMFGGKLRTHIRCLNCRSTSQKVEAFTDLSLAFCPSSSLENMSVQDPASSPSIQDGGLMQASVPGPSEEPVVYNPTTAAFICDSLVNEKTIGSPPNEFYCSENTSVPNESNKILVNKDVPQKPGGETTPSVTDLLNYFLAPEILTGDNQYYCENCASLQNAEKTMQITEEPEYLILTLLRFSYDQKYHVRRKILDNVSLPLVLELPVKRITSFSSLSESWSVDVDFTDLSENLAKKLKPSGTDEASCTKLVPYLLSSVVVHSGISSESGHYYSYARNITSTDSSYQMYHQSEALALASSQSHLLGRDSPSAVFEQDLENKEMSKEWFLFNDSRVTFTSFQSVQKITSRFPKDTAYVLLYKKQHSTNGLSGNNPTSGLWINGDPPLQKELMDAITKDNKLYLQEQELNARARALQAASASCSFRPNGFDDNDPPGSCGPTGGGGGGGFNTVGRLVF
In short: as §1

USP39 = target: T3, USP39 (UniProt Q53GS9)
T3 sequence (whole entry): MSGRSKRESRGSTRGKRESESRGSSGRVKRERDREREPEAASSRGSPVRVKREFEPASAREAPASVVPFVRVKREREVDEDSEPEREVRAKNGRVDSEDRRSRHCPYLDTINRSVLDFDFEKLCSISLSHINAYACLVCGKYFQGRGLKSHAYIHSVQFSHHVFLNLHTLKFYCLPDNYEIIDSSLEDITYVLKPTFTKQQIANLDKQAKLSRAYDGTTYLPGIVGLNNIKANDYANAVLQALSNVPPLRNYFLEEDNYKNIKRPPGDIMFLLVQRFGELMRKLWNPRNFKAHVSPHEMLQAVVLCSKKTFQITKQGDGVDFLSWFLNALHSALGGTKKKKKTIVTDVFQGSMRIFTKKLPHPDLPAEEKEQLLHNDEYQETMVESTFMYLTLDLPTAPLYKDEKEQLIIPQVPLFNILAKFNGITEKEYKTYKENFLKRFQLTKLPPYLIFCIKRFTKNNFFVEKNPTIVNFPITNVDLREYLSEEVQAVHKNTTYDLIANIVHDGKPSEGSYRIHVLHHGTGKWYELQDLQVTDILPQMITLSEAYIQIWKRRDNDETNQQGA
In short: as §1

USP4 = target: T4, USP4 (UniProt Q13107)
T4 sequence (whole entry): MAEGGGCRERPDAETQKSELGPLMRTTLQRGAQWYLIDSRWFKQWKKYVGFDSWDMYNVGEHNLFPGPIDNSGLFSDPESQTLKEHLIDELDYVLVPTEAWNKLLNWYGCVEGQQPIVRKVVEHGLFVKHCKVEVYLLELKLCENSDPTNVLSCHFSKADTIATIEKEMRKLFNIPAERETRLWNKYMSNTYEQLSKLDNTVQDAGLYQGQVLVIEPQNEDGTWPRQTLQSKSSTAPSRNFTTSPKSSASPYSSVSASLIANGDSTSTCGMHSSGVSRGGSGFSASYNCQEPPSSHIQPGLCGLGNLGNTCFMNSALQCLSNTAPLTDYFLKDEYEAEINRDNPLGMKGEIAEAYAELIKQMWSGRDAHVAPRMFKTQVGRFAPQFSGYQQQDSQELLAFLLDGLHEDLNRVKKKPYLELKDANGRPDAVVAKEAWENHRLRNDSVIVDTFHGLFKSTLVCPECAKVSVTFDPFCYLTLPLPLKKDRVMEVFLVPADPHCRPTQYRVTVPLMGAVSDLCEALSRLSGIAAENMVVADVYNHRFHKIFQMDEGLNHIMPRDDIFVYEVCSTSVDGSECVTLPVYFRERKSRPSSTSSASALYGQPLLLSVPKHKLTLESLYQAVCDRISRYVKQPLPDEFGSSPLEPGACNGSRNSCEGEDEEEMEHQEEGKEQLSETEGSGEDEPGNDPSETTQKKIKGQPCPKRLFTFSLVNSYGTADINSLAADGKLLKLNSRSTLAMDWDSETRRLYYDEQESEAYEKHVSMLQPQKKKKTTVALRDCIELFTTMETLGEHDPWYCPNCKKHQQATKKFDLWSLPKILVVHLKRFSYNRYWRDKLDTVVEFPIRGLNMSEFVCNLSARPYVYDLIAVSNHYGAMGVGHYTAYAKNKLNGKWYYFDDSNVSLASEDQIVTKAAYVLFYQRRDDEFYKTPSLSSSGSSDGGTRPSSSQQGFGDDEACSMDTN
In short: as §1

Measured: log2 ratio of Biotin-Ahx-Ub-VS probe labelling

Cc1ccc(C)c(NC(=O)CCl)c1
inactive: USP34 -0.458 | USP36 -0.1 | USP38 -0.159 | USP39 0.199 | USP4 -0.443
